# PubChem BioAssay AID1159580 (chemical genetic matrix, 2015)
# About 2,000 (36%) of roughly 5,500 compounds were called active. About 18% were inconclusive and are not listed. The list shows a part of the results. A number with no mark means an inactive call. Rule as the data show it: active = normalized growth mostly below about 0.91 (no sharp cut-off); inconclusive = no clear call, values can overlap the other calls; inactive = mostly above about 0.92.
# Assay: chemical genetic growth profiling, strain panel (AID 1159580);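 also: tested at 20 µM; growth read once vehicle control cultures reached saturation at 30 °C; 1 = growth at the plate median or of vehicle wells; lower values mean less growth of the strain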
# Conditions: growth OD
compound,measurement,setting,value
O=[N+]([O-])c1cc([As](=O)(O)O)ccc1O,normalized growth,"S. cerevisiae deletion strains, locus YJR075W, strain HOC1, active compounds read low",1
same,normalized growth,"S. cerevisiae deletion strains, locus YKL009W, strain mrt4, active compounds read low",0.986
same,normalized growth,"S. cerevisiae deletion strains, locus YKL068W, active compounds read low",0.96
same,normalized growth,"S. cerevisiae deletion strains, locus YKL085W, strain MDH1 (second series), active compounds read low",0.484 (active)
same,normalized growth,"S. cerevisiae deletion strains, locus YKL085W, strain MDH1, active compounds read low",0.484 (active)
same,normalized growth,"S. cerevisiae deletion strains, locus YKL160W, strain elf1, active compounds read low",0.959
same,normalized growth,"S. cerevisiae deletion strains, locus YKL190W, strain CNB1, active compounds read low",0.983
same,normalized growth,"S. cerevisiae deletion strains, locus YKR001C, strain vps1, active compounds read low",0.232 (active)
same,normalized growth,"S. cerevisiae deletion strains, locus YKR091W, strain srl3, active compounds read low",0.975
same,normalized growth,"S. cerevisiae deletion strains, locus YLL001W, strain dnm1, active compounds read low",0.936
same,normalized growth,"S. cerevisiae deletion strains, locus YLL026W, active compounds read low",0.97
same,normalized growth,"S. cerevisiae deletion strains, locus YLL041C, strain sdh2, active compounds read low",0.965
same,normalized growth,"S. cerevisiae deletion strains, locus YLR027C, strain aat2, active compounds read low",0.97
same,normalized growth,"S. cerevisiae deletion strains, locus YLR039C, strain RIC1, active compounds read low",1.01
same,normalized growth,"S. cerevisiae deletion strains, locus YLR058C, strain SHM2, active compounds read low",0.998
same,normalized growth,"S. cerevisiae deletion strains, locus YLR102C, strain apc9, active compounds read low",0.243 (active)
same,normalized growth,"S. cerevisiae deletion strains, locus YLR113W, strain HOG1, active compounds read low",1.02
same,normalized growth,"S. cerevisiae deletion strains, locus YLR221C, strain rsa3, active compounds read low",1
same,normalized growth,"S. cerevisiae deletion strains, locus YLR258W, strain gsy2, active compounds read low",0.975
same,normalized growth,"S. cerevisiae deletion strains, locus YLR262C, strain YPT6 (second series), active compounds read low",0.948
same,normalized growth,"S. cerevisiae deletion strains, locus YLR262C, strain YPT6, active compounds read low",1.02
same,normalized growth,"S. cerevisiae deletion strains, locus YLR268W, strain sec22, active compounds read low",0.12 (active)
same,normalized growth,"S. cerevisiae deletion strains, locus YLR320W, strain mms22, active compounds read low",0.984
same,normalized growth,"S. cerevisiae deletion strains, locus YLR330W, strain CHS5, active compounds read low",0.988
same,normalized growth,"S. cerevisiae deletion strains, locus YLR342W, strain FKS1 (second series), active compounds read low",1.07
same,normalized growth,"S. cerevisiae deletion strains, locus YLR342W, strain FKS1, active compounds read low",0.978
same,normalized growth,"S. cerevisiae deletion strains, locus YLR357W, strain rsc2, active compounds read low",0.92
same,normalized growth,"S. cerevisiae deletion strains, locus YLR370C, strain arc18, active compounds read low",0.957
same,normalized growth,"S. cerevisiae deletion strains, locus YLR371W, strain rom2, active compounds read low",0.152 (active)
same,normalized growth,"S. cerevisiae deletion strains, locus YLR384C, strain iki3, active compounds read low",0.938
same,normalized growth,"S. cerevisiae deletion strains, locus YLR418C, strain cdc73, active compounds read low",0.146 (active)
same,normalized growth,"S. cerevisiae deletion strains, locus YML016C, strain PPZ1, active compounds read low",0.988
same,normalized growth,"S. cerevisiae deletion strains, locus YML032C, strain rad52, active compounds read low",0.929
same,normalized growth,"S. cerevisiae deletion strains, locus YML120C, strain ndi1, active compounds read low",0.969
same,normalized growth,"S. cerevisiae deletion strains, locus YML124C, strain tub3, active compounds read low",0.329 (active)
same,normalized growth,"S. cerevisiae deletion strains, locus YMR058W, strain fet3, active compounds read low",0.977
same,normalized growth,"S. cerevisiae deletion strains, locus YMR078C, strain ctf18, active compounds read low",0.548 (active)
same,normalized growth,"S. cerevisiae deletion strains, locus YMR125W, strain sto1, active compounds read low",0.943
same,normalized growth,"S. cerevisiae deletion strains, locus YMR129W, active compounds read low",0.981
same,normalized growth,"S. cerevisiae deletion strains, locus YMR205C, strain PFK2, active compounds read low",0.983
same,normalized growth,"S. cerevisiae deletion strains, locus YMR223W, strain ubp8, active compounds read low",0.129 (active)
same,normalized growth,"S. cerevisiae deletion strains, locus YMR231W, strain pep5, active compounds read low",0.951
same,normalized growth,"S. cerevisiae deletion strains, locus YMR263W, strain SAP30, active compounds read low",0.99
same,normalized growth,"S. cerevisiae deletion strains, locus YMR307W, strain GAS1, active compounds read low",1.05
same,normalized growth,"S. cerevisiae deletion strains, locus YNL067W, strain RPL9B, active compounds read low",0.991
same,normalized growth,"S. cerevisiae deletion strains, locus YNL071W, strain lat1, active compounds read low",0.973
same,normalized growth,"S. cerevisiae deletion strains, locus YNL128W, strain TEP1, active compounds read low",0.976
same,normalized growth,"S. cerevisiae deletion strains, locus YNL153C, strain GIM3, active compounds read low",0.958
same,normalized growth,"S. cerevisiae deletion strains, locus YNL183C, strain NPR1, active compounds read low",0.971
same,normalized growth,"S. cerevisiae deletion strains, locus YNL209W, strain ssb2, active compounds read low",0.974
same,normalized growth,"S. cerevisiae deletion strains, locus YNL233W, strain BNI4, active compounds read low",1.01
same,normalized growth,"S. cerevisiae deletion strains, locus YNL248C, strain rpa49, active compounds read low",0.918
same,normalized growth,"S. cerevisiae deletion strains, locus YNL250W, strain rad50, active compounds read low",0.93
same,normalized growth,"S. cerevisiae deletion strains, locus YNL271C, strain bni1, active compounds read low",0.532 (active)
same,normalized growth,"S. cerevisiae deletion strains, locus YNL298W, strain CLA4, active compounds read low",0.877 (active)
same,normalized growth,"S. cerevisiae deletion strains, locus YNL307C, strain MCK1, active compounds read low",0.0701 (active)
same,normalized growth,"S. cerevisiae deletion strains, locus YNL322C, strain KRE1 (second series), active compounds read low",0.974
same,normalized growth,"S. cerevisiae deletion strains, locus YNL322C, strain KRE1, active compounds read low",0.991
same,normalized growth,"S. cerevisiae deletion strains, locus YNR049C, strain mso1, active compounds read low",0.945
same,normalized growth,"S. cerevisiae deletion strains, locus YNR052C, strain pop2, active compounds read low",1.03
same,normalized growth,"S. cerevisiae deletion strains, locus YOL006C, strain TOP1, active compounds read low",1.06
same,normalized growth,"S. cerevisiae deletion strains, locus YOL012C, strain htz1",0.214
same,normalized growth,"S. cerevisiae deletion strains, locus YOL147C, strain pex11, active compounds read low",0.987
same,normalized growth,"S. cerevisiae deletion strains, locus YOR001W, strain rrp6, active compounds read low",0.965
same,normalized growth,"S. cerevisiae deletion strains, locus YOR061W, strain CKA2, active compounds read low",0.991
same,normalized growth,"S. cerevisiae deletion strains, locus YOR069W, strain VPS5, active compounds read low",0.989
same,normalized growth,"S. cerevisiae deletion strains, locus YOR070C, strain gyp1, active compounds read low",0.965
same,normalized growth,"S. cerevisiae deletion strains, locus YOR080W, strain dia2, active compounds read low",0.961
same,normalized growth,"S. cerevisiae deletion strains, locus YOR083W, strain WHI5, active compounds read low",0.975
same,normalized growth,"S. cerevisiae deletion strains, locus YOR106W, strain vam3, active compounds read low",0.96
same,normalized growth,"S. cerevisiae deletion strains, locus YOR136W, strain idh2, active compounds read low",0.147 (active)
same,normalized growth,"S. cerevisiae deletion strains, locus YOR144C, strain elg1, active compounds read low",0.996
same,normalized growth,"S. cerevisiae deletion strains, locus YOR184W, strain ser1, active compounds read low",0.0809 (active)
same,normalized growth,"S. cerevisiae deletion strains, locus YOR231W, strain MKK1, active compounds read low",1.03
same,normalized growth,"S. cerevisiae deletion strains, locus YOR265W, strain rbl2, active compounds read low",0.968
same,normalized growth,"S. cerevisiae deletion strains, locus YOR270C, strain vph1, active compounds read low",0.952
same,normalized growth,"S. cerevisiae deletion strains, locus YOR290C, strain snf2, active compounds read low",0.993
same,normalized growth,"S. cerevisiae deletion strains, locus YOR316C, strain cot1, active compounds read low",0.171 (active)
same,normalized growth,"S. cerevisiae deletion strains, locus YPL051W, strain arl3, active compounds read low",0.967
same,normalized growth,"S. cerevisiae deletion strains, locus YPL055C, strain LGE1, active compounds read low",0.946
same,normalized growth,"S. cerevisiae deletion strains, locus YPL078C, strain atp4, active compounds read low",0.951
same,normalized growth,"S. cerevisiae deletion strains, locus YPL106C, strain sse1, active compounds read low",0.982
same,normalized growth,"S. cerevisiae deletion strains, locus YPL240C, strain hsp82, active compounds read low",0.949
same,normalized growth,"S. cerevisiae deletion strains, locus YPL241C, strain CIN2, active compounds read low",0.995
same,normalized growth,"S. cerevisiae deletion strains, locus YPL256C, strain CLN2, active compounds read low",1.08
same,normalized growth,"S. cerevisiae deletion strains, locus YPR119W, strain clb2, active compounds read low",0.288 (active)
same,normalized growth,"S. cerevisiae deletion strains, locus YPR141C, strain kar3, active compounds read low",1
same,normalized growth,"S. cerevisiae deletion strains, locus YPR163C, strain tif3, active compounds read low",0.0934 (active)
same,normalized growth,"S. cerevisiae deletion strains, locus YPR167C, strain met16, active compounds read low",0.152 (active)
same,normalized growth,"S. cerevisiae deletion strains, strain wtn01, active compounds read low",0.0828 (active)
same,normalized growth,"S. cerevisiae strains, strain wild type, active compounds read low",0.997
